# Screens as filed in PubChem.
# D3 antag – qHTS of D3 Dopamine Receptor Antagonist: qHTS | D(3) dopamine receptor (Homo sapiens), P35462 | 2.5% of 360,000 active | max response, negative = inhibition, % | D3R cells, DiscoveRx beta-arrestin luminescence, antagonist mode; stronger effect = lower value; in the data active = max response below about -50%; inconclusive = no clear call, values can overlap the other calls; note: % is set by controls: 0 for no effect and ±100 for the full control effect
#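 Cells expressing the human receptor were seeded at 1500 cells/well, incubated overnight at 37 degrees C in 5% CO2, then exposed to library compounds with dopamine controls for 90 minutes at 37 degrees C before luminescent detection.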
# TDP1 cell CPT – qHTS for Inhibitors of human tyrosyl-DNA phosphodiesterase 1 (TDP1): qHTS in cells in presence of CPT | chicken DT40 Tdp1-/-;hTDP1 cells + 20 nM CPT, ATP luminescence, 48 h | Potency, µM (titrated, usually from 46.2 µM), for the others: at the top dose activity change, negative = growth inhibition, actives largely listed as inhibitors | 12% of 420,000 active; note: potency is the fitted concentration of half-maximal effect; % is set by controls: 0 for no effect and ±100 for the full control effect; nearly all actives have a fitted effect of over 55% in size
#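 Chicken DT40 Tdp1-/- cells stably complemented with human TDP1 were seeded at 400 cells/well in medium containing 20 nM camptothecin, exposed to pin-transferred compounds, and grown at 37 °C for at least 48 hr. Viability was read as ATP luminescence.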
# DRD3 agonist – qHTS of D3 Dopamine Receptor Agonist: qHTS; D(3) dopamine receptor (Homo sapiens), P35462; D3R DiscoveRx beta-arrestin cells, luminescence, 90 min; max activation, %; 0.58% of 410,000 active; in the data active = max activation above about 30%; note: 0% is about no effect
#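 Cells at 1500/well, incubated overnight, then treated with pinned compounds (dopamine as control) for 90 min at 37 degrees C. DiscoveRx reagent added for 30 - 60 minutes at room temperature; luminescence read.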
# ClpP mod – qHTS Assay for Activators of ClpP; Potency, µM (doses to about 57.5 µM), inactives show at the highest dose activity change, negative = active; 1.9% of 340,000 active; purified B. subtilis ClpP, FRET peptide cleavage, 20 min; ATP-dependent Clp protease proteolytic subunit (Bacillus subtilis (strain 168)), P80244; active = well fitted falling curve with a large enough effect; inconclusive = small, poorly fitted or top-dose-only effect; inactive = no such curve, though single readings can be large or run the other way; note: potency is the fitted concentration of half-maximal effect; the source files actives as falling curves though it sought activators and does not explain the sign; nearly all actives have a fitted effect of over 65% in size
# Target sequence (P80244 whole entry, looked up): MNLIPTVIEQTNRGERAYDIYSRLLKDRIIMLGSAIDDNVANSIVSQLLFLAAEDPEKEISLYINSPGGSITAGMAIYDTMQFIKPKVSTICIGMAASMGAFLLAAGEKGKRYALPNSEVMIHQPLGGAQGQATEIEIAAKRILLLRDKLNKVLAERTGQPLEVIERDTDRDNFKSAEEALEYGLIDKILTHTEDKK
#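 Buffer: 100 mM Tris/HCl pH8, 100 mM KCl, 0.05% low protease BSA, 2.5% glycerol, 0.01% Tween-20. ClpP 10 microg/mL final; 20 min RT; delta FRET normalized to ADEP and DMSO controls.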
# TDP1 cell noCPT – qHTS for Inhibitors of human tyrosyl-DNA phosphodiesterase 1 (TDP1): qHTS in cells in absence of CPT; DT40 Tdp1-/- hTDP1 cells, no CPT, ATP luminescence, 48 h; 15% of 420,000 active; Potency, µM (series often up to 46.2 µM), without a hit: at the top dose activity change, negative = growth inhibition, hits mostly inhibitors; note: potency is the fitted concentration of half-maximal effect; % is set by controls: 0 for no effect and ±100 for the full control effect; nearly all actives have a fitted effect of over 55% in size
#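 Cells were dispensed at 400 per well, compounds added by pin tool, plates incubated ≥48 hr at 37 °C, then CellTiter-Glo added for 30 min at room temperature before luminescence reading. Line: DT40 Tdp1-/- complemented with hTDP1; camptothecin omitted.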
# IL1B secr inh – qHTS for Inhibitors of Inflammasome Signaling: IL-1-beta AlphaLISA Primary Screen | THP-1 LPS/ATP IL-1B secretion, AlphaLISA, 16 h; stronger effect = lower value | activity change, % at 57.5 µM | 4.7% of 360,000 active | AID 743279, 2014; in the data active = activity change below about -50%; inconclusive = mostly about -30% to -49%; note: % is set by controls: 0 for no effect and ±100 for the full control effect
#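 THP-1 cells pretreated 1 hr with compounds (up to 57.5 uM final), then stimulated with LPS (250 ng/mL final) plus ATP (1.25 mM final); secreted IL-1B measured by AlphaLISA after 16 hr, decreased signal indicating inhibition.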
# Active calls of the source: *; i = inactive; ? = inconclusive; / = no result given; ! = a repeat was not active. Shown are actives, neighbours in structure and some others; about 21% of the full set was active somewhere. Unless noted, calls come from the whole dose curve; as a rule, active = well fitted inhibition curve with a large enough effect; inconclusive = small, poorly fitted or top-dose-only effect; inactive = flat fitted curve, though single readings scatter.
SMILES,D3 antag,TDP1 cell CPT,DRD3 agonist,ClpP mod,TDP1 cell noCPT,IL1B secr inh
CCOc1ccc(OCC)c(NC(=O)CN2CCN(c3cccc(C)c3)C(C)C2)c1 (centres undefined),7,15µM*,0,-1%,15µM*,-25
Cn1cc(C(c2ccccn2)c2cn(C)c3ccccc23)c2ccccc21,?,?,7,2%,?,0
CCC(C)Sc1cccc(-c2nc3ccc(Cl)cn3c2NCc2ccccc2)c1 (centres undefined),-22,23µM*,0,25µM*,16µM*,-54*
Cc1cccc(C)c1OCc1cc(C(=O)NCc2cn(C)nc2C)no1,0,18µM*,7,0%,?,9
O=C(NCCCN1CCN(c2ccccc2)CC1)C1CCCN(c2ncnc3c2nc2n3CCCCC2)C1 (centres undefined),-67*,23µM*,16,-1%,?,10
O=C(CSc1nnc(-c2ccccc2Cl)o1)N1CCCC1,-2,12%,3,/,-13%,-10
CC(CC(=O)NCc1ccc(F)cc1)c1ccccc1 (centres undefined),0,-1%,1,/,-6%,72
CCC1CCCCN1C(=O)CSc1nnc(CNC(=O)c2c(F)cccc2Cl)o1 (centres undefined),-10,-15%,1,1%,3%,-2
NC(=S)NN=Cc1nccc2c(C(F)(F)C(F)(F)C(F)(F)F)cccc12,?,0.016µM*,-12,0%,0.52µM*,117
CCCCn1c(N)c(N(CCOC)C(=O)CCNC(=O)c2ccc(Br)cc2)c(=O)[nH]c1=O,23,-2%,5,-4%,3%,8
COc1ccc(N(C)S(=O)(=O)c2cccc(C(=O)NCc3ccc(C)cc3)c2)cc1,3,?,4,0%,?,-59*
CC(C)C(=O)OC/C(O)=C(\C#N)c1nc2ccccc2[nH]1,9,4%,4,/,-8%,80
COc1cc2ccccc2cc1C(=O)Nc1ccc2oc(-c3cc(Br)ccc3Cl)nc2c1,/,?,-9,-1%,-20%,/
CC(=O)c1ccc(NC(=O)c2ccc([N+](=O)[O-])o2)cc1,0,2.1µM*,1,-1%,1.8µM*,-98*
CCn1nnc2cc(C(=O)Nc3cccc(C)c3C)ccc21,/,10µM*,-10,-2%,15µM*,/
CCCSC1=N/C(=C\C=C\c2ccco2)C(=O)S1,12,26µM*,-2,1%,18µM*,-7
Cc1ccc2cc(CN(CCN3CCCC3)C(=O)Nc3ccc(F)cc3)c(=O)[nH]c2c1C,-78*,23µM*,-24,-14%,18µM*,?
Cc1ccc2nc(SCC(=O)O)nc(C)c2c1,-7,10%,-7,-13%,-2%,3
O=C(O)c1cc(=O)c2ccccc2[nH]1,0,0.058µM*!,-35,-14%,-12%,22
Cc1c2cnn(-c3ccccc3)c(=O)c2c(C)n1CCCC(=O)Nc1cc(F)ccc1F,/,-14%,5,-7%,?,/
O=C(CCCn1c(=O)oc2ccccc21)N1CCN(c2ccc(F)cc2)CC1,1,0%,9,/,-10%,-12
CCOC(=O)c1ccc(NC(=S)N(CCCN2CCCC(C)C2)Cc2cccs2)cc1 (centres undefined),-87*,?,-19,2%,26µM*,-81*
O=C(CSc1nnc(CNC(=O)C23CC4CC(CC(C4)C2)C3)n1-c1ccccc1)Nc1ccc(F)cc1,-1,?,-5,-2%,?,-28
CNC(=O)c1cc(S(=O)(=O)N2CC(C)OC(C)C2)ccc1N1CCCCC1 (centres undefined),10,-4%,-1,-3%,-19%,i
Cc1cccc(-c2nc3c4ccccc4nc(N4CCN(c5ccc(F)cc5)CC4)n3n2)c1,/,6%,6,-3%,6%,/
CCOc1ccc(CCNC(=O)C2CC(C)=CCC2C(=O)O)cc1OCC (centres undefined),2,0%,4,/,?,8
